Assay outcomes: PubChem, National Center for Advancing Translational Sciences (NCATS)
A selection: hits, their analogues and other compounds. The true share with any hit is near 8%.
SARS PLP yeast = qHTS of Yeast-based Assay for SARS-CoV PLP; S. cerevisiae expressing SARS-CoV PLpro, growth rescue; Potency, µM (titrated, usually from 32.9 µM), hits mostly activators; actives 0.19% (n = 330,000); AID 485353, 2010; calls by dose curve; further: nearly all actives have a fitted effect of over 55% in size
HCV inhibitor = qHTS Assay for Inhibitors of Hepatitis C Virus (HCV) | AID 651820, 2012 | Huh7.5.1 HCVcc-Cre infection, luciferase reporter, 44 h | Potency, µM (series often up to 41.8 µM), most hits filed as inhibitors | actives 3.4% (n = 340,000); active means well fitted inhibition curve with a large enough effect; inconclusive means small, poorly fitted or top-dose-only effect, or another doubt; inactive means no such curve, though single readings can be large or run the other way
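Infectious HCV cell culture screen: compound-treated cells (1,000/well, pre-plated 4 h) are infected with HCVcc-Cre at roughly 0.5 moi and grown 44 h. Infection is quantified by luciferase signal after 15 min substrate incubation at room temperature.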
Marburg entry inh = qHTS for inhibitors of binding or entry into cells for Marburg Virus; Marburg virus pseudotyped entry inhibition, cell reporter; Potency, µM (doses to about 37.8 µM), actives largely listed as inhibitors; actives 1.8% (n = 300,000); AID 540276, 2011; calls by dose curve; tested in HEK293 cells
LASV entry inh = qHTS for Inhibitors of binding or entry into cells for Lassa Virus | Lassa virus pseudotype entry inhibition, cell reporter | Potency, µM (series often up to 37.9 µM), most hits filed as inhibitors | actives 1.2% (n = 300,000); calls by dose curve; tested in HEK293 cells; further: nearly all actives have a fitted effect of over 50% in size
HCMV antiviral = qHTS Assay for inhibitors of the human cytomegalovirus (HCMV). HFF cells, HCMV-luciferase reporter, 72 h; active compounds read low. activity change, negative = inhibition, % at 57.5 µM. actives 4.5% (n = 410,000). AID 1259415, 2018; in the data active means activity change below about -60%; inconclusive means no clear call, values can overlap the other calls; inactive means above about -39%
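Cell-based, HFFs, 1000 cells/well, 16 h 37C; cpds in DMSO + HCMV-luc, MOI 1 PFU/cell; 72 h 37C; OneGlo luminescence after 5 min RT; norm. to buffer vs Salinomycin 10uM.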
FMDV inh = High Throughput Screening for Foot and Mouth Disease Virus Antivirals; FMDV antiviral cell-based qHTS; Potency, µM (top dose mostly 57.9 µM), usual class: inhibitors; actives 1.2% (n = 410,000); calls by dose curve; tested in HEK293T cells; further: read-out not given here; nearly all actives have a fitted effect of over 45% in size
Large screens that a line does not name were inactive; ! = not active in a repeat.

O=S(=O)(c1ccccc1)N1CCC[C@@]2(CCN(c3ccccc3)C2)C1	none (no result: SARS PLP yeast, HCV inhibitor, Marburg entry inh, LASV entry inh, HCMV antiviral)
COc1ccc(CCNC(=O)COc2cc(O)c3c(c2)OC(C)(C)CC3=O)cc1OC	HCV inhibitor 3.16µM (no result: Marburg entry inh, LASV entry inh)
Cc1ccc(-n2nnnc2SCC(=O)c2cc(C)n(CC3CCCO3)c2C)cc1 (centres undefined)	LASV entry inh inconclusive (no result: FMDV inh)
COc1ccc2c(c1)[C@@H](NS(C)(=O)=O)[C@H](C)[C@@H](C(C)C)N2	none (no result: SARS PLP yeast, HCV inhibitor, Marburg entry inh, LASV entry inh, FMDV inh)
COc1cccc(Cn2c(=O)c(-c3ccc(F)cc3)nc3cnc(N(C)C)nc32)c1	none (no result: SARS PLP yeast, HCV inhibitor, Marburg entry inh, LASV entry inh, HCMV antiviral)
C=CCn1c(C)cc(C(=O)Cn2ncc(Cl)c(Cl)c2=O)c1C	HCV inhibitor 13µM, Marburg entry inh inconclusive, LASV entry inh inconclusive, HCMV antiviral -98, FMDV inh inconclusive
CCOC(=O)CSc1nnc(NC(=O)c2cc([N+](=O)[O-])cc([N+](=O)[O-])c2)s1	FMDV inh 35µM
CCNC(=O)O/N=C(\C)c1sc(-c2ccc(Cl)cc2)nc1C	HCV inhibitor 10µM, Marburg entry inh inconclusive
N#Cc1ccc(NC(=O)Nc2ccc(Oc3ccc(NC(=O)Nc4ccc(C#N)cc4)cc3)cc2)cc1	HCV inhibitor inconclusive, Marburg entry inh inconclusive, LASV entry inh inconclusive, HCMV antiviral -82
Cc1cc(Oc2ccc(-c3ccccc3)cc2)n2ncnc2n1	FMDV inh 39.8µM
COc1ccc(C(=O)N/N=C/C23CC[C@@H](O)CC2(O)CC[C@@H]2[C@@H]3CCC3(C)C(C4=CC(=O)OC4)CCC23O)cc1 (some centres undefined)	HCMV antiviral -81.7, FMDV inh inconclusive (no result: Marburg entry inh, LASV entry inh)
c1ccc(-c2noc(-c3cccnc3NCc3ccco3)n2)cc1	none (no result: SARS PLP yeast, HCV inhibitor)
CCc1ccc(-c2[nH]nc3nc(-c4ccc(OC)cc4)cc(C(=O)NCCCOC)c23)cc1	none (no result: SARS PLP yeast, HCV inhibitor, Marburg entry inh)
CC(=O)Nc1nonc1-c1nc2ccccc2n1CC1CC1	HCV inhibitor inconclusive, Marburg entry inh inconclusive, HCMV antiviral -67
COc1ccc(CNC(=O)C2CCN(C(=O)c3csc(Nc4ccc(C)cc4)n3)CC2)cc1	HCV inhibitor 11µM, Marburg entry inh inconclusive, FMDV inh 25µM (no result: LASV entry inh)
CCc1ccc(CNc2ccc3c(c2)ncn3C(C)(C)C)cc1	Marburg entry inh 10µM, LASV entry inh 1.8µM, HCMV antiviral -64!
O=[N+]([O-])c1c(NCCCO)cc(SCc2ccco2)c2nonc12	HCV inhibitor inconclusive
C/C=C(/C)C(=O)OC1c2c(ccc3ccc(=O)oc23)OC(C)(C)C1OC(=O)/C(C)=C\C (centres undefined)	FMDV inh 28µM (no result: Marburg entry inh, LASV entry inh)
Cc1ccc(C)c(N2CCN(C(=O)c3ccc4c(Cl)c5c(nc4c3)CCCC5)CC2)c1	none (no result: SARS PLP yeast, HCV inhibitor)
CCN(CC)CCNc1ncnc2c1sc1nc(N3CCOCC3)c3c(c12)CCCC3	HCV inhibitor inconclusive, Marburg entry inh inconclusive, LASV entry inh inconclusive
COc1ccc(-c2nc3cc(F)ccc3cc2CN(C(=O)c2ccc3c(c2)OCO3)C2CC2)cc1	none (no result: SARS PLP yeast, HCV inhibitor, Marburg entry inh, LASV entry inh, HCMV antiviral)
CN(Cc1ccccc1)C(=O)c1cccc(NC(=O)Cc2ccc(NC(=O)C3CCN(C(=O)c4ccccc4)CC3)cc2)c1	none (no result: SARS PLP yeast, Marburg entry inh, LASV entry inh)
O=C(Nc1ccccc1)c1nc[nH]c1C(=O)N1CCN(c2ccccc2)CC1	HCMV antiviral inconclusive (no result: Marburg entry inh, LASV entry inh)
COc1ccc(N2CCN(CCCNC(=O)CN3C(=O)COc4ccccc43)CC2)cc1	none (no result: Marburg entry inh, LASV entry inh)
COCC(=O)Nc1sc2c(c1C(=O)OC)CCC(C)C2 (centres undefined)	HCV inhibitor 7.1µM
CSc1nc(SCC(=O)NC(c2ccccc2)c2ccccc2)c2c3c(sc2n1)CN(C)CC3	HCV inhibitor 1.78µM, Marburg entry inh 9.2µM, LASV entry inh inconclusive
O=C(c1ccc(S(=O)(=O)Nc2ccccc2F)cc1)N1CCN(c2ccccn2)CC1	HCV inhibitor 4.5µM, FMDV inh inconclusive (no result: Marburg entry inh, LASV entry inh)
CCN(CCCNC(=O)c1cc2c(=O)[nH]c3ccccc3c2s1)c1ccccc1	HCMV antiviral -81 (no result: SARS PLP yeast, HCV inhibitor)
